PMC7862700, “An all-to-all approach to the identification of sequence-specific readers for epigenetic DNA modifications on cytosine”

Assays:
Assay in all cases: DAPPL (digital affinity profiling via proximity ligation, sequencing); 10 mM Tris-HCl pH 7.5, 50 mM NaCl, 1 mM DTT, 4% glycerol, room temperature, 30 min; GST-TFs on glutathione beads, 16-mer random dsDNA library, 0.1% formaldehyde crosslink after washing; high values mean tight binding
[1] = target: T1, FLI1 (Homo sapiens, UniProt Q01543 1-452); details: protein: recombinant; tags: N-terminal GST; dsDNA, one strand shown
T1 sequence: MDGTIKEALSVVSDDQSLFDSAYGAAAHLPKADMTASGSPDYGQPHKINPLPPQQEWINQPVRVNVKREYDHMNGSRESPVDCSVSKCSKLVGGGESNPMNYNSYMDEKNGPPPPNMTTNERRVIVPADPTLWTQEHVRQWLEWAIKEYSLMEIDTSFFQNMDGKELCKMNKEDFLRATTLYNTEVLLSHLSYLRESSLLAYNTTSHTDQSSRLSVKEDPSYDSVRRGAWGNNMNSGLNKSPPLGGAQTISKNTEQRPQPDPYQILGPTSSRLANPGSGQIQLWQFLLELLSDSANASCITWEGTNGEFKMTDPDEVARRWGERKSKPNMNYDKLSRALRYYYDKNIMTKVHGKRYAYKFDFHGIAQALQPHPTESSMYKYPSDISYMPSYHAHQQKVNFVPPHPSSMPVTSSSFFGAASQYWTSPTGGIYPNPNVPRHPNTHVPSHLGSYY
Method in brief: (§1)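 Binding signal is given per hexamer as its read frequency for a factor divided by its frequency in the tag-only sample. GST-fused human transcription factors were expressed in yeast, captured on glutathione beads, barcoded with DNA and pooled with that sample, then incubated with 200 nmole of a 16-mer random double-stranded DNA library in Tris/NaCl/DTT/glycerol buffer for 30 min at room temperature. The pools were then washed, crosslinked, proximity-ligated, amplified by PCR and sequenced on an Illumina NextSeq500.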

[2] = target: T2, ELK1 (Homo sapiens, UniProt P19419 1-428); details: protein: recombinant; tags: N-terminal GST; dsDNA, one strand shown
T2 sequence: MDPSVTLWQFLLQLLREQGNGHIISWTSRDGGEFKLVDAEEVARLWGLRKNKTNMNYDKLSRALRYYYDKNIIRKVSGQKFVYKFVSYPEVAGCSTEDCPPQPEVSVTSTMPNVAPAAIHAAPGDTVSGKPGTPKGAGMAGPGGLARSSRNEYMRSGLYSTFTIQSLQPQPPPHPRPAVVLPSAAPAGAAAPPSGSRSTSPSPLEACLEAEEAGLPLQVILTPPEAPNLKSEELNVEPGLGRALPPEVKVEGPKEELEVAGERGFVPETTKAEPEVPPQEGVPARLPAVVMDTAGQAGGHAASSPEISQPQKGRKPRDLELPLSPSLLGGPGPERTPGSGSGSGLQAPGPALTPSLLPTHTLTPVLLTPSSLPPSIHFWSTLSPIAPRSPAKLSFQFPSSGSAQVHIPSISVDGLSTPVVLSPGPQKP
Method in brief: as §1

[3] = target: T3, GABPA (Homo sapiens, UniProt Q06546 1-454); details: protein: recombinant; tags: N-terminal GST; dsDNA, one strand shown
T3 sequence: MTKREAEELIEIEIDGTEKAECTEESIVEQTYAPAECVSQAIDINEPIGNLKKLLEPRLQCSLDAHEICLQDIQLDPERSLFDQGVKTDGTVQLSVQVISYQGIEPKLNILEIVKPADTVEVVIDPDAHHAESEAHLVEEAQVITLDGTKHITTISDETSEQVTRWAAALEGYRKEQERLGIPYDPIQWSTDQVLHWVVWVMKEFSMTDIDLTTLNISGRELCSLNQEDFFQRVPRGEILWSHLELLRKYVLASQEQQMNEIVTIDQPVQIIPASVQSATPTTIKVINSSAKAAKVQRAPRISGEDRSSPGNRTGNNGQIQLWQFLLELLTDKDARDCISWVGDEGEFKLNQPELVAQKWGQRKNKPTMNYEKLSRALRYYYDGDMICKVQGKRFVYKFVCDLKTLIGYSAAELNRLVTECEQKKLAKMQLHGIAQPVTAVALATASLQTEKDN
Method in brief: as §1

[4] = target: T4, ERG (Homo sapiens, UniProt P11308 1-479); details: protein: recombinant; tags: N-terminal GST; dsDNA, one strand shown
T4 sequence: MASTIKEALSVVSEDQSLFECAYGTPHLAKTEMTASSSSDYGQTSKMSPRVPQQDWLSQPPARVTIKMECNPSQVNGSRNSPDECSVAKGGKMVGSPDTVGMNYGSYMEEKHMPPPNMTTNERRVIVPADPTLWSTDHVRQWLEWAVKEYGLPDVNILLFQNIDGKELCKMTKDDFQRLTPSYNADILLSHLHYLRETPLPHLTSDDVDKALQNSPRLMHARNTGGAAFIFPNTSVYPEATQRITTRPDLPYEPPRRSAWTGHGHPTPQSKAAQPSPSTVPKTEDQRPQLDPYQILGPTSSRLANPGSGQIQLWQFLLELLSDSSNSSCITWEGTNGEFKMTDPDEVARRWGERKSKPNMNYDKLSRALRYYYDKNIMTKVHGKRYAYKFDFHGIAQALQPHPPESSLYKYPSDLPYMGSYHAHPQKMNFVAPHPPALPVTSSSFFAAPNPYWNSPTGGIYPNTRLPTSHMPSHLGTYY
Method in brief: as §1

[5] = target: ELF1 (Homo sapiens, UniProt P32519 1-619); details: protein: recombinant; tags: N-terminal GST; dsDNA, one strand shown
Method in brief: as §1

[6] = target: T5, EHF (Homo sapiens, UniProt Q9NZC4 1-300); details: protein: recombinant; tags: N-terminal GST; dsDNA, one strand shown
T5 sequence: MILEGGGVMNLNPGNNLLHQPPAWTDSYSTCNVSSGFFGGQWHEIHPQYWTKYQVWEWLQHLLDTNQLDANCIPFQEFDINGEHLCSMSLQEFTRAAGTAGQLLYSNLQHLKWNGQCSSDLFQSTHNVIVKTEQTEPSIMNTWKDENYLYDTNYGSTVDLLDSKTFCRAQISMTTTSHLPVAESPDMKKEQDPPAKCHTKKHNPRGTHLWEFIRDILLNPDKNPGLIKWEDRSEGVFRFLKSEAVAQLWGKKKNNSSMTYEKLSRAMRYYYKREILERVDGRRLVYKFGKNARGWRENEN
Method in brief: as §1

[7] = target: SPI1 (Homo sapiens, UniProt P17947 1-270); details: protein: recombinant; tags: N-terminal GST; dsDNA, one strand shown
Method in brief: as §1

[8] = target: SPIB (Homo sapiens, UniProt Q01892 1-262); details: protein: recombinant; tags: N-terminal GST; dsDNA, one strand shown
Method in brief: as §1

[9] = target: T6, ELK3 (Homo sapiens, UniProt P41970 1-407); details: protein: recombinant; tags: N-terminal GST; dsDNA, one strand shown
T6 sequence: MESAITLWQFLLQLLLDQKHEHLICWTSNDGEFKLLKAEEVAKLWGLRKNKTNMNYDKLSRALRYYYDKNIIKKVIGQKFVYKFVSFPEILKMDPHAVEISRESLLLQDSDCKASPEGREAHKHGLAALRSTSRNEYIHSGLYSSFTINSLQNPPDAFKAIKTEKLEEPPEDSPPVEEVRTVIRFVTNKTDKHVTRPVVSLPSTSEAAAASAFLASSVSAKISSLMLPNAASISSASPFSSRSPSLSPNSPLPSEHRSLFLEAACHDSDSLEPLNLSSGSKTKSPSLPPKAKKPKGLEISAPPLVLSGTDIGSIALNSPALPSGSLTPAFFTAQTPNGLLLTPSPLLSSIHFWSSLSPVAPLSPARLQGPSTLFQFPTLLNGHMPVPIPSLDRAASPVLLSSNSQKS
Method in brief: as §1

[10] = target: T7, FEV (Homo sapiens, UniProt Q99581 1-238); details: protein: recombinant; tags: N-terminal GST; dsDNA, one strand shown
T7 sequence: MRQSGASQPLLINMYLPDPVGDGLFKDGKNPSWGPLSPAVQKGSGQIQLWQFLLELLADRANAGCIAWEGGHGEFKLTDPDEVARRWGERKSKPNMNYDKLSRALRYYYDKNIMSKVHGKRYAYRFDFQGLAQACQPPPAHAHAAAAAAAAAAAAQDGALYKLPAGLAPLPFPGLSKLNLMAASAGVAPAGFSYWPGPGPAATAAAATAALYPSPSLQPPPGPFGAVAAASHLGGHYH
Method in brief: as §1

[11] = target: ETV5 (Homo sapiens, UniProt P41161 1-510); details: protein: recombinant; tags: N-terminal GST; dsDNA, one strand shown
Method in brief: as §1

[12] = target: HSF1 (Homo sapiens, UniProt Q00613 1-529); details: protein: recombinant; tags: N-terminal GST; chain copies: 3; dsDNA, one strand shown
Method in brief: as §1

[13] = target: T8, SPIC (Homo sapiens, UniProt Q8N5J4 1-248); details: protein: recombinant; tags: N-terminal GST; dsDNA, one strand shown
T8 sequence: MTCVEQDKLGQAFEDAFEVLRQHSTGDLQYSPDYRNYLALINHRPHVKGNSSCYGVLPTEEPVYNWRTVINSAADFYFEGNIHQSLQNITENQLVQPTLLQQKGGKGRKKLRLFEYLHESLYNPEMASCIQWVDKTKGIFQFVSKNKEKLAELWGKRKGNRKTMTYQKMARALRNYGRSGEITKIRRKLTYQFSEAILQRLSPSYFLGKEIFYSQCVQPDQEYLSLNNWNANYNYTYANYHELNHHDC
Method in brief: as §1

[14] = target: ELF4 (Homo sapiens, UniProt Q99607 1-663); details: protein: recombinant; tags: N-terminal GST; dsDNA, one strand shown
Method in brief: as §1

[15] = target: T9, ELK4 (Homo sapiens, UniProt P28324-2 1-405); details: protein: recombinant; tags: N-terminal GST; dsDNA, one strand shown
T9 sequence: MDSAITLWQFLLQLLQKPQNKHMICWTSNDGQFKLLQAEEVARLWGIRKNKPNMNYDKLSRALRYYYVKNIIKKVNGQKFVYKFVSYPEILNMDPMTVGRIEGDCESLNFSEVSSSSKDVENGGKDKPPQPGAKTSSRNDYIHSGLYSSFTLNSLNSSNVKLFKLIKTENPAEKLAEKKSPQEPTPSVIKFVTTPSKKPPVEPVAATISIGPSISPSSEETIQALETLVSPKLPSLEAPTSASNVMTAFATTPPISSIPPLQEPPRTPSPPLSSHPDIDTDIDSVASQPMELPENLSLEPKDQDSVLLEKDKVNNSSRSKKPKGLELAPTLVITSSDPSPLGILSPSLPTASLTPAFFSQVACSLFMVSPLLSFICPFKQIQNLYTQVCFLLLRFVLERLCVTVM
Method in brief: as §1

[16] = target: T10, ETV2 (Homo sapiens, UniProt O00321 1-342); details: protein: recombinant; tags: N-terminal GST; dsDNA, one strand shown
T10 sequence: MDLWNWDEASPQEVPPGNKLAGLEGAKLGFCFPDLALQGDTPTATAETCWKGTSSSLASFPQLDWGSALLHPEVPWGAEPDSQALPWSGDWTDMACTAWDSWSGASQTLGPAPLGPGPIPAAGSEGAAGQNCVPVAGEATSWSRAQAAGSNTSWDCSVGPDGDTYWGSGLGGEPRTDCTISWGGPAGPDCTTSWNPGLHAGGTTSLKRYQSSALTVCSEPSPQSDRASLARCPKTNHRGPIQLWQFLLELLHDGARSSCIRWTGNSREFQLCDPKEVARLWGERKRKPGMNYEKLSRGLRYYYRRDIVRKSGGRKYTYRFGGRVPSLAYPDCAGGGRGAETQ
Method in brief: as §1

[17] = target: T11, ELF3 (Homo sapiens, UniProt P78545 1-371); details: protein: recombinant; tags: N-terminal GST; dsDNA, one strand shown
T11 sequence: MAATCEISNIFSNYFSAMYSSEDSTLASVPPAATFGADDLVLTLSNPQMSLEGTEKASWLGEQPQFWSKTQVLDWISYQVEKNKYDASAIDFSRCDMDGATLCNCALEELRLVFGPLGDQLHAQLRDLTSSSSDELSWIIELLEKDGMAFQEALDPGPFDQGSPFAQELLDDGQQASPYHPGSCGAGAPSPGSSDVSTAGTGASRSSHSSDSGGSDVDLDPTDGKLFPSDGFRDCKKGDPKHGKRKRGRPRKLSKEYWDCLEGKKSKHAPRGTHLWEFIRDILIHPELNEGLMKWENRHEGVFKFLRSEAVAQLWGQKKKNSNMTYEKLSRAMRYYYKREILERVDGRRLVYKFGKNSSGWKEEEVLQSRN
Method in brief: as §1

[18] = target: CRX (Homo sapiens, UniProt O43186 1-299); details: protein: recombinant; tags: N-terminal GST; dsDNA, one strand shown
Method in brief: as §1

[19] = target: ETV1 (Homo sapiens, UniProt P50549 1-477); details: protein: recombinant; tags: N-terminal GST; dsDNA, one strand shown
Method in brief: as §1

ELF1, sequence (P32519 whole entry): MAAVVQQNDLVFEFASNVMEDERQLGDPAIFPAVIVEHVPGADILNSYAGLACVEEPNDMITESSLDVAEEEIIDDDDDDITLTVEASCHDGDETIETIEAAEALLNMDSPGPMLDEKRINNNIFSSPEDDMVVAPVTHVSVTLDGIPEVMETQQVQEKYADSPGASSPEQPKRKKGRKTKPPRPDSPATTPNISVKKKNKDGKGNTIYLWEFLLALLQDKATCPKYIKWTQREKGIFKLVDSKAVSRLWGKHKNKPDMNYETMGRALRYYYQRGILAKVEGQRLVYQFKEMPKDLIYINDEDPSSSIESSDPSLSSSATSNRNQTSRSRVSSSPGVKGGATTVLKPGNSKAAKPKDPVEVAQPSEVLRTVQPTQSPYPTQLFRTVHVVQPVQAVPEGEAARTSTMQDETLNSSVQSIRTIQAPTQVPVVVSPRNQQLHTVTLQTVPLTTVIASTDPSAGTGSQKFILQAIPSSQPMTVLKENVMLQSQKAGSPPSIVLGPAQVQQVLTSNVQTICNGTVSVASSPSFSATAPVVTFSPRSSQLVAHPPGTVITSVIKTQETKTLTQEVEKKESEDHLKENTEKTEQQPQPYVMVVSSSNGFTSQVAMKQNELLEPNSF
ETV1, sequence (P50549 whole entry): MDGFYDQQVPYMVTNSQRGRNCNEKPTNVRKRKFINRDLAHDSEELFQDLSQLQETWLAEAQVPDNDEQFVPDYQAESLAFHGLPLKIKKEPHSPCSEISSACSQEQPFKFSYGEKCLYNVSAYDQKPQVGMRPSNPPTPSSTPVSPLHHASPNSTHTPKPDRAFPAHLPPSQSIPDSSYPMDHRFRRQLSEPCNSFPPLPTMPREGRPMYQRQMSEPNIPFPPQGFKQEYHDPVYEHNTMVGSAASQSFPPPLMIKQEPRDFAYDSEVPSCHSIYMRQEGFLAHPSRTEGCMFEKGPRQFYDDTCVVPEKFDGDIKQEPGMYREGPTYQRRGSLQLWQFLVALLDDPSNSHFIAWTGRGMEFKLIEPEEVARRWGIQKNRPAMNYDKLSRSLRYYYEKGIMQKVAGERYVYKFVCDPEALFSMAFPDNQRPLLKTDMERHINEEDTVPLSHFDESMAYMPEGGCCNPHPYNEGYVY
HSF1, sequence (Q00613 whole entry): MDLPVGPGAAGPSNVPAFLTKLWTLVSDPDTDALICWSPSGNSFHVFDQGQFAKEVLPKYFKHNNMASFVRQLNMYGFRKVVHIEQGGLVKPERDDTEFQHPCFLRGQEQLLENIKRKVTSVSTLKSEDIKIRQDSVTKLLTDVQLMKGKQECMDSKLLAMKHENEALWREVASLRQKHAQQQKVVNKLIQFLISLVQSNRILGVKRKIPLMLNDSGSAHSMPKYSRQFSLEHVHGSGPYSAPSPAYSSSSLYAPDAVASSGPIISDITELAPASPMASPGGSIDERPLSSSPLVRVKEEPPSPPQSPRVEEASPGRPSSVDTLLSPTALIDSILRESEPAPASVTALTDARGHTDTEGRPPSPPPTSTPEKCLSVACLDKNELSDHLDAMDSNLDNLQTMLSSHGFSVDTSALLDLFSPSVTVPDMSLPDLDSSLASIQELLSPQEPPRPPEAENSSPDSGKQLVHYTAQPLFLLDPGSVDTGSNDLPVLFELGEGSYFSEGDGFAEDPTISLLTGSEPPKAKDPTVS
SPIB, sequence (Q01892 whole entry): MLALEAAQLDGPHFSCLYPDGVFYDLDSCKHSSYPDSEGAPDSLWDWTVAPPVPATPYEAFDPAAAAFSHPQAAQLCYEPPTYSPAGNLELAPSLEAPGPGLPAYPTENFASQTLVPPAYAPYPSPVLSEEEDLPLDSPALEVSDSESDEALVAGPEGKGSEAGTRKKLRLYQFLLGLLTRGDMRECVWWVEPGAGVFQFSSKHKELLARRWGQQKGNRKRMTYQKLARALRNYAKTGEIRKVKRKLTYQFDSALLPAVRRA
ELF4, sequence (Q99607 whole entry): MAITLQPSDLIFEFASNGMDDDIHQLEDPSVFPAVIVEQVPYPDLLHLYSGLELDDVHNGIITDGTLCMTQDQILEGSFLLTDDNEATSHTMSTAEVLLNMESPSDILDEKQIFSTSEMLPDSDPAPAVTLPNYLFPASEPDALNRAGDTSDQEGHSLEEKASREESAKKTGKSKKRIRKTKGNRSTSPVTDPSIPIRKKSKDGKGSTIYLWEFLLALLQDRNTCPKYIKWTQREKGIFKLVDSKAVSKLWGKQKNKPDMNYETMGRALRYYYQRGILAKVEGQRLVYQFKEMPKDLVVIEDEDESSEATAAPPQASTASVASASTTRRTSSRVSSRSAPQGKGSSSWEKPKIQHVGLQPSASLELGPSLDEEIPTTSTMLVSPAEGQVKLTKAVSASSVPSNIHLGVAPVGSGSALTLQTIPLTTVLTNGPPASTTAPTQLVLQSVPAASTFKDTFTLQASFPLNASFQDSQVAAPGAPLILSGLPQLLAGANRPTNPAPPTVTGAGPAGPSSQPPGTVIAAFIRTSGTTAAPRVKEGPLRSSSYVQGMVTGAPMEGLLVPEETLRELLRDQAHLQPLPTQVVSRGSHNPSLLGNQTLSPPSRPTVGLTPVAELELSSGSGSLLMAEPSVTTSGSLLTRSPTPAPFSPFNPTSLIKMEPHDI
CRX, sequence (O43186 whole entry): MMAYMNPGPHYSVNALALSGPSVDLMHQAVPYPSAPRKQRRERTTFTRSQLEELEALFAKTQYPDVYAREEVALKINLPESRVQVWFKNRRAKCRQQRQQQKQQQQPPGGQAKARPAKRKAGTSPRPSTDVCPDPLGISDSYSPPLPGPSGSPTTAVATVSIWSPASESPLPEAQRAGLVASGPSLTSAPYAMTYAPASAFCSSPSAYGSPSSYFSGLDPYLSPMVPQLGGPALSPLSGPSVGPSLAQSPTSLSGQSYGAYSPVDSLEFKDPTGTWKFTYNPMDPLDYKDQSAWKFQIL
ETV5, sequence (P41161 whole entry): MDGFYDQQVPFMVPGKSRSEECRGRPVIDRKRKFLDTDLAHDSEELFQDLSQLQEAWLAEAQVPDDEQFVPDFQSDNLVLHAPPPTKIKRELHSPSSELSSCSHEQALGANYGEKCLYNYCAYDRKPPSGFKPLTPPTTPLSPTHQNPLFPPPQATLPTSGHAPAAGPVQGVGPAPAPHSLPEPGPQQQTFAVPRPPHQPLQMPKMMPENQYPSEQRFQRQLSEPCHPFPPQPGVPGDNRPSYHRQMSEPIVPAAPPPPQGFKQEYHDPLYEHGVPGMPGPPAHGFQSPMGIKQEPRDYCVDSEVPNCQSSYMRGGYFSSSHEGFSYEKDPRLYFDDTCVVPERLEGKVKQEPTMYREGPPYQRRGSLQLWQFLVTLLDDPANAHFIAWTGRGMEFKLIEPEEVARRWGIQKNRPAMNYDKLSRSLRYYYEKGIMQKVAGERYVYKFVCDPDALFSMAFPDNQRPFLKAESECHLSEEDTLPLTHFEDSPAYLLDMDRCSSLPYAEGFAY

AGCAAT was tested, and the binding signal [1] was 1.07 fold enrichment (6-mer frequency, TF over GST control), the binding signal [2] was 1.15 fold enrichment (6-mer frequency, TF over GST control) and the binding signal [3] was 1.09 fold enrichment (6-mer frequency, TF over GST control). For the same sequence, the binding signal [4] was 1.11 fold enrichment (6-mer frequency, TF over GST control), the binding signal [5] was 1.18 fold enrichment (6-mer frequency, TF over GST control) and the binding signal [6] was 1.1 fold enrichment (6-mer frequency, TF over GST control). For the same sequence, the binding signal [7] was 1.1 fold enrichment (6-mer frequency, TF over GST control), the binding signal [8] was 1.18 fold enrichment (6-mer frequency, TF over GST control) and the binding signal [9] was 1.05 fold enrichment (6-mer frequency, TF over GST control). The binding signal [10] was 1.08 fold enrichment (6-mer frequency, TF over GST control), the binding signal [11] was 1.14 fold enrichment (6-mer frequency, TF over GST control) and the binding signal [12] was 1.1 fold enrichment (6-mer frequency, TF over GST control). For the same sequence, the binding signal [13] was 1.05 fold enrichment (6-mer frequency, TF over GST control), the binding signal [14] was 1.2 fold enrichment (6-mer frequency, TF over GST control) and the binding signal [15] was 1.14 fold enrichment (6-mer frequency, TF over GST control). For the same sequence, the binding signal [16] was 1.14 fold enrichment (6-mer frequency, TF over GST control), the binding signal [17] was 1.13 fold enrichment (6-mer frequency, TF over GST control) and the binding signal [18] was 1.06 fold enrichment (6-mer frequency, TF over GST control). For the same sequence, the binding signal [19] was 1.09 fold enrichment (6-mer frequency, TF over GST control).
